Test results from PubChem BioAssay (NCATS).
Results filed as inconclusive are left out. The source made the active and inactive calls. Calls follow the shape of the dose curve; as a rule, active = well fitted inhibition curve with a large enough effect; inconclusive = small, poorly fitted or top-dose-only effect; inactive = flat fitted curve, though single readings scatter.

Assays:
Experiment in all cases: qHTS profiling for inhibitors of Plasmodium falciparum proliferation (AID 504749); also: nearly all actives have a fitted effect of over 60% in size
Details in all cases: P. falciparum in erythrocytes, SYBR Green DNA, 72 h; series mostly up to 28.7 µM
CP286 = tested on: CP286
Procedure, shortened: (§1)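 SYBR Green fluorescence of parasite DNA, read after lysis and overnight dark incubation, measured growth over 72 h in erythrocyte culture at 0.3% parasitemia and 2.5% hematocrit. Data normalised to DMSO and 0.29 uM artemisinin, with plate-drift correction.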

CP291 = tested on: CP291
Procedure, shortened: as §1

CP297 = tested on: CP297
Procedure, shortened: as §1

CP305 = tested on: CP305
Procedure, shortened: as §1

CP315 = tested on: CP315
Procedure, shortened: as §1

CP325 = tested on: CP325
Procedure, shortened: as §1

CP329 = tested on: CP329
Procedure, shortened: as §1

CP335 = tested on: CP335
Procedure, shortened: as §1

DFO2036 = tested on: DFO2036
Procedure, shortened: as §1

DIV14 = tested on: DIV14
Procedure, shortened: as §1

DIV17 = tested on: DIV17
Procedure, shortened: as §1

DIV30 = tested on: DIV30
Procedure, shortened: as §1

Dd2 = tested on: Dd2
Procedure, shortened: as §1

ECU = tested on: ECU
Procedure, shortened: as §1

FAB9 = tested on: FAB9
Procedure, shortened: as §1

GB4 = tested on: GB4
Procedure, shortened: as §1

HB3 = tested on: HB3
Procedure, shortened: as §1

JCK = tested on: JCK
Procedure, shortened: as §1

N140 = tested on: N140
Procedure, shortened: as §1

ICS = tested on: ICS
Procedure, shortened: as §1

Measured: Potency
Potency is read from the fitted curve at half-maximal effect.

C[C@]12CCC(=O)C=C1CC[C@@H]1[C@@H]2CC[C@@]2(C)[C@H]1CC[C@]2(O)C(=O)CO
not listed: ICS
inactive: all other assays above

CC(=O)Oc1cc(C(C)C)c(OCCN(C)C)cc1C
not listed: CP335
inactive: all other assays above

Brc1c(NC2=NCCN2)ccc2nccnc12
active: GB4 12 µM | ICS 3.98 µM
not listed: CP335 | DIV14 | DIV17 | ECU | HB3 | N140
inactive: all other assays above

CC1=NS(=O)(=O)c2cc(Cl)ccc2N1
not listed: Dd2 | HB3 | JCK
inactive: all other assays above

CCCCNc1c(C(=O)OCC)c(C)nc2c1cnn2CC
not listed: CP335 | DIV17 | ICS
inactive: all other assays above

CCN1CCC[C@H]1CNC(=O)c1c(O)c(Cl)cc(Cl)c1OC
inactive: all assays above

O=C1CC2(CCCC2)CC(=O)N1CCCCN1CCN(c2ncccn2)CC1
not listed: DIV14 | DIV17 | ECU | GB4
inactive: all other assays above

Nc1c2c(nc3ccccc13)CCCC2O (stereo not given)
not listed: DIV17
inactive: all other assays above

CCCCNc1ccc(C(=O)OCCN(C)C)cc1
not listed: CP325 | CP329 | DFO2036 | DIV14 | DIV17
inactive: all other assays above

COC(=O)[C@@H](N)Cc1ccc(O)c(O)c1
not listed: CP335 | DIV14 | DIV17 | GB4
inactive: all other assays above

NC(=Nc1ccccc1)Nc1ccccc1
not listed: CP297 | DIV14 | Dd2 | GB4
inactive: all other assays above

COC(=O)[C@H]1[C@H]2C[C@@H]3c4[nH]c5cc(OC)ccc5c4CCN3C[C@H]2C[C@@H](OC(=O)c2cc(OC)c(OC)c(OC)c2)[C@@H]1OC
active: CP286 11.2 µM | CP291 15.1 µM | CP297 3.38 µM | CP315 16.9 µM | CP325 13.5 µM | CP329 13.5 µM | CP335 8.49 µM | DIV14 1.69 µM | DIV17 1.51 µM | DIV30 1.07 µM | Dd2 12.6 µM | ECU 5.01 µM | GB4 13.5 µM | HB3 11.2 µM | ICS 3.55 µM | N140 3.98 µM

CN(C)CCOC(=O)COc1ccc(Cl)cc1
not listed: CP325 | DIV14 | DIV17
inactive: all other assays above

CCN(CC)CCCN(c1ccccc1)C1Cc2ccccc2C1
active: CP286 5.01 µM | CP291 7.57 µM | CP297 13.5 µM | CP305 6.75 µM | CP325 8.49 µM | CP329 12 µM | CP335 4.78 µM | DFO2036 5.01 µM | DIV14 2.13 µM | DIV17 4.26 µM | DIV30 8.49 µM | Dd2 3.98 µM | ECU 3.98 µM | FAB9 5.62 µM | GB4 6.01 µM | HB3 11.2 µM | ICS 3.55 µM | JCK 11.2 µM | N140 5.01 µM

OCCN1CCN(CC/C=C2/c3ccccc3Sc3ccc(C(F)(F)F)cc32)CC1
active: CP286 8.91 µM | CP291 9.53 µM | CP297 6.75 µM | CP305 7.57 µM | CP325 6.01 µM | CP329 6.75 µM | CP335 4.26 µM | DIV17 6.75 µM | DIV30 8.49 µM | Dd2 7.94 µM | ECU 12.6 µM | GB4 6.75 µM | HB3 6.31 µM | ICS 6.31 µM | N140 11.2 µM

CCCCOCCOCCOCc1cc2c(cc1CCC)OCO2
inactive: all assays above

CC(=O)Nc1nnc(S(N)(=O)=O)s1
not listed: DIV14
inactive: all other assays above

c1cnc(N2CCN(Cc3ccc4c(c3)OCO4)CC2)nc1
not listed: CP297 | DIV14
inactive: all other assays above

CC[N+](C)(C)c1cccc(O)c1
not listed: DIV17
inactive: all other assays above

CCO/C([O-])=N/c1c[n+](N2CCOCC2)no1
not listed: CP325
inactive: all other assays above

CN1CCN(CC(=O)N2c3ccccc3C(=O)Nc3cccnc32)CC1
not listed: CP297
inactive: all other assays above

C[n+]1cc2c3c(ccc2c2ccc4cc5c(cc4c21)OCO5)OCO3
not listed: CP305 | CP325 | DIV14 | GB4
inactive: all other assays above

COc1ccc([C@@H]2Sc3ccccc3N(CCN(C)C)C(=O)[C@@H]2OC(C)=O)cc1
active: JCK 10 µM
inactive: all other assays above
